In PubChem BioAssay:
The source made the active and inactive calls. Unless noted, no rule for the calls is given here.

Key:
[1] = compounds binding Alexa647 anti-His antibody – biochemical, small-molecule microarray, 635 nm fluorescence, artefact control for SMM control protein annotation, primary screen (AID 1128); conditions: higher = more signal;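 also: score merges feature fluorescence with signal-to-noise for each printed compound spot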
[2] = tested on: Human papillomavirus type 1a E7 protein (residues 1-88); assay: HPV1a E7 small-molecule binders, primary screen, biochemical, small-molecule microarray, residues 1-88, 635 nm (AID 1129); conditions: small-molecule microarray binding, fluorescence 635 nm; higher = more signal
[3] = target: Focal adhesion kinase 1 (Homo sapiens) (UniProt Q05397); assay: PTK2 protein binding on printed compound slides – biochemical, small-molecule microarray, 635/667 nm fluorescence, BSA, DTT, primary screen (AID 1130); conditions: 635 nm fluorescence, higher = more signal;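 also: composite of spot emission at 667 nm and signal to noise over triplicate slides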
[4] = tested on: Fibrinogen (Alexa647-labelled); assay: Alexa647-fibrinogen binding to printed small molecules – biochemical, small-molecule microarray, 635/667 nm fluorescence, artefact control for SMM control-protein annotation, profiling panel (AID 1131); conditions: fibrinogen-A647 binding fluorescence, higher = more signal;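 also: z-score merges 667 nm fluorescence with per-spot signal-to-noise over triplicate slides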
[5] = target: Follistatin (Homo sapiens) (UniProt P19883); assay: FST protein binding to printed compounds – biochemical, small-molecule microarray, 635/667 nm fluorescence, primary screen (AID 1132); conditions: 635 nm fluorescence, higher = more signal
[6] = target: Fibroblast growth factor 2 (Homo sapiens) (UniProt P09038); assay: basic fibroblast growth factor binding to printed compounds – biochemical, small-molecule microarray, 635/667 nm fluorescence, primary screen (AID 1133); conditions: FGF2, fluorescence 635/667, higher = more signal
[7] = JC-1 mitochondrial potential readout, lung cancer cells – cell-based, A549, JC-1 fluorescence, basal, 24 h, 100 nL, profiling panel (AID 1138); conditions: higher = more signal;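 also: A549 lung adenocarcinoma cells under basal conditions with no added stimulus; test concentration not given here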
[8] = tested on: Lefty1; assay: Lefty1 protein binding to printed compounds – biochemical, small-molecule microarray, 635/667 nm fluorescence, primary screen (AID 1139); conditions: fluorescence 635/667, higher = more signal
[9] = tested on: wheat germ agglutinin (Triticum aestivum), Alexa647-labelled; assay: Alexa647-WGA lectin binding to printed small molecules – biochemical, small-molecule microarray, 635/667 nm fluorescence, artefact control for SMM control-protein annotation, profiling panel (AID 1140); conditions: WGA-A647 binding, 635 nm fluorescence, higher = more signal;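 also: score merges 667 nm feature emission with signal to noise over triplicate slides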
[10] = target: Luciferin 4-monooxygenase (Photinus pyralis) (UniProt P08659); assay: inhibition of purified Photinus pyralis luciferase – biochemical, luminescence, purified enzyme, 2006 set, primary screen (AID 1141); conditions: purified firefly luciferase, SteadyGlo luminescence, 30 min; higher = more signal, called active from +8 up or from −8 down;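 also: cell-free assay with purified firefly luciferase at 100 ng per well in PBS; test concentration not given here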
[11] = tested on: Wnt5a (protein binding on small-molecule microarray); assay: small molecules binding Wnt5a protein – biophysical, small-molecule microarray, 635/667 nm fluorescence, primary screen (AID 1142); conditions: 635 nm fluorescence, higher = more signal;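 also: fluorescence read at 667 nm with signal to noise per printed feature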
[12] = ATP-based viability of Huh7 replicon cells – cell-based, CellTiter-Glo luminescence, basal, 48 h, cytotoxicity control for HCV replication inhibitor project, primary screen (AID 1143); conditions: higher = more signal, called active from +8 up or from −8 down;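 also: Huh7 hepatoma cells carrying a hepatitis C replication reporter with no stimulus; test concentration not given here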
[13] = Pseudomonas biofilm growth suppression – PAO1 strain, BacTiter-Glo luminescence, LB-PBS, primary screen (AID 1144); conditions: P. aeruginosa PAO1 biofilm, 12 h, higher = more signal
[14] = basal CRE-LacZ reporter activity in PC12 – cell-based, unstimulated, primary screen (AID 1145); conditions: no forskolin, luminescence, 4.5 h, higher = more signal, called active from +8 up or from −8 down
[15] = forskolin-driven CRE-LacZ activity in PC12 – cell-based, CRE-LacZ reporter, forskolin-stimulated, primary screen (AID 1146); conditions: luminescence, 4.5 h, higher = more signal, called active from +8 up or from −8 down;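 also: PC12 cells with 6xCRE LacZ reporter stimulated by forskolin 10 µM; beta-galactosidase reporter signal reflecting CREB driven transcription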
[16] = target: Streptavidin (Streptomyces avidinii) (UniProt P22629); assay: compounds binding control protein streptavidin – biophysical, small-molecule microarray, 635/667 nm fluorescence, artefact control for SMM compound annotation, primary screen (AID 1147); conditions: higher = more signal;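 also: signal reflects streptavidin binding to arrayed compounds as a control protein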
[17] = probe aInhba binding on compound microarray – biochemical, small-molecule microarray, 635/667 nm fluorescence, primary screen (AID 1148); conditions: higher = more signal;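 also: score merges 667nm spot fluorescence with signal-to-noise for antibody binding to printed compounds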
[18] = target: Torsin-1A (Homo sapiens) (UniProt O14656); assay: TOR1A wild-type binding on microarray – cell lysate, small-molecule microarray, lysate, 635/667 nm, primary screen (AID 1149); conditions: COS7 hTOR1A-WT lysate, 635 nm fluorescence, higher = more signal
[19] = target: Torsin-1A (Homo sapiens) (UniProt O14656); assay: torsin A mutant lysate binding on microarrays – cell lysate, small-molecule microarray, COS7 lysate, 635/667 nm fluorescence, primary screen (AID 1150); conditions: COS7 hTOR1A mutant lysate, 635 nm fluorescence, higher = more signal;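 also: score pools 667 nm emission and signal to noise measuring lysate protein binding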
[20] = tested on: Sonic hedgehog protein (Shh); assay: Sonic hedgehog microarray binding compounds – biochemical, small-molecule microarray, 635/667 nm fluorescence, primary screen (AID 1151); conditions: 635 nm fluorescence, higher = more signal;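 also: Shh protein binding to compounds spotted on small-molecule microarray slides; score combines spot fluorescence intensity with signal-to-noise across triplicate slides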

Chain of Luciferin 4-monooxygenase (Photinus pyralis) (P08659 whole entry, looked up): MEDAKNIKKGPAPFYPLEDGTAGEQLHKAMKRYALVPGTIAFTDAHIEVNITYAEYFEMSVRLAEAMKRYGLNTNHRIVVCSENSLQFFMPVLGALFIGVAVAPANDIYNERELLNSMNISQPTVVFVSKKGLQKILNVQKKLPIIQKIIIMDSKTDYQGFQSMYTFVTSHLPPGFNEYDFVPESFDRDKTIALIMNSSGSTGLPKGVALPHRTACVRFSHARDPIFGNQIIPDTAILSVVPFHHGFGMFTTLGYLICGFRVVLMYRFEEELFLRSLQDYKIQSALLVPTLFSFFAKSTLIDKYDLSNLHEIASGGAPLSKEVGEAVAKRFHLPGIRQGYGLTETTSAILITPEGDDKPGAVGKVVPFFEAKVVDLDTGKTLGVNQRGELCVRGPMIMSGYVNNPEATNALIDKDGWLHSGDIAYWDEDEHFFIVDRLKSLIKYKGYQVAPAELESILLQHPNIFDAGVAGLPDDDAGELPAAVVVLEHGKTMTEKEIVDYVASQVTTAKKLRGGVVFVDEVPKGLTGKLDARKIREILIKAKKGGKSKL
Chain of Fibroblast growth factor 2 (Homo sapiens) (P09038 whole entry, looked up): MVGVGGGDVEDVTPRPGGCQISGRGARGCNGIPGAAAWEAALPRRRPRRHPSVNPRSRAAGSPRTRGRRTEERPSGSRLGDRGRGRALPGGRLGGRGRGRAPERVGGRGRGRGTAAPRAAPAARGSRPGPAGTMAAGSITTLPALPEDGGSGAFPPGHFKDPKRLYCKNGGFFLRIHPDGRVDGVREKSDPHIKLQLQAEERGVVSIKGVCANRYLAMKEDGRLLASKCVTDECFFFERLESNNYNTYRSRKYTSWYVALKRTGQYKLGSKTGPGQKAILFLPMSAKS
Chain of Streptavidin (Streptomyces avidinii) (P22629 whole entry, looked up): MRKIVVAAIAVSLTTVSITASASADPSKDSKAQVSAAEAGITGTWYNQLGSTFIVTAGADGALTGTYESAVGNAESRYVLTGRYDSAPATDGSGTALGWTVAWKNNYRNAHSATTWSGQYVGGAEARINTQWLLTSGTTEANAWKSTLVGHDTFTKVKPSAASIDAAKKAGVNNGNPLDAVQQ
Chain of Focal adhesion kinase 1 (Homo sapiens) (Q05397 whole entry, looked up): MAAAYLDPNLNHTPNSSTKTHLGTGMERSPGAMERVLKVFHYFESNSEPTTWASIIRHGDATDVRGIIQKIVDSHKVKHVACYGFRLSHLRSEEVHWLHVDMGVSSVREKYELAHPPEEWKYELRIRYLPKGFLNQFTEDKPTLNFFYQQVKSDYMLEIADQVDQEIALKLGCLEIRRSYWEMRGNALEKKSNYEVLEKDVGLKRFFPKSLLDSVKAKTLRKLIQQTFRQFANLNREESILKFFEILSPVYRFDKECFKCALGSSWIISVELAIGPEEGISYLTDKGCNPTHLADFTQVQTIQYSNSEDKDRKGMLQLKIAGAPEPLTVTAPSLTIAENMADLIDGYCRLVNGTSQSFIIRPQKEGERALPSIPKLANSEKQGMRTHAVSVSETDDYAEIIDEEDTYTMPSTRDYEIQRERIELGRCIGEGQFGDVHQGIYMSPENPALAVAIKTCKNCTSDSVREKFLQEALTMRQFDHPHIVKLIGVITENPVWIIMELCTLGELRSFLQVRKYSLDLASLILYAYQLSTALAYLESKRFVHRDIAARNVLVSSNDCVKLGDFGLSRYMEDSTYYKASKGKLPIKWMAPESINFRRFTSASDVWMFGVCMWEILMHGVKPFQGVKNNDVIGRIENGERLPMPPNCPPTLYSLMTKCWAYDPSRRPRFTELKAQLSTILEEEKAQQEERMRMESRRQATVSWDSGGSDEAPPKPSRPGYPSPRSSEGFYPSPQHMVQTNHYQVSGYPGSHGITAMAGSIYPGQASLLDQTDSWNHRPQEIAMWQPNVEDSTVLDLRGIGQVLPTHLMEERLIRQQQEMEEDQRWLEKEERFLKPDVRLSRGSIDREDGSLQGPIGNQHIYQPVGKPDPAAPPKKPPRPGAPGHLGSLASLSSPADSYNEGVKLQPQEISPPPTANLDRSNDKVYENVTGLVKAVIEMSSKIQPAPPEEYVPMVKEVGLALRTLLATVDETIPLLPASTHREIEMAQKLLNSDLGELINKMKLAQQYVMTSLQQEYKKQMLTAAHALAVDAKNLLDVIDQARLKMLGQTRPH
Chain of Follistatin (Homo sapiens) (P19883 whole entry, looked up): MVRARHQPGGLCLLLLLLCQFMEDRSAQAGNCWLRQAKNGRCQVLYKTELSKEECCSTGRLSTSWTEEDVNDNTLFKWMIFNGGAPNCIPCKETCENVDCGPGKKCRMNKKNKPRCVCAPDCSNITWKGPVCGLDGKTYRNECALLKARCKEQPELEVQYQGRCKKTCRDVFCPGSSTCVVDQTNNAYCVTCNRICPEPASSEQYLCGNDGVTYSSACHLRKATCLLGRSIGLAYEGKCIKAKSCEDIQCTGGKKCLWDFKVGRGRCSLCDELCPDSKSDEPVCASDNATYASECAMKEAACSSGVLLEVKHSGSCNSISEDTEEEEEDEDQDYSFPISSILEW
Chain of Torsin-1A (Homo sapiens) (O14656 whole entry, looked up): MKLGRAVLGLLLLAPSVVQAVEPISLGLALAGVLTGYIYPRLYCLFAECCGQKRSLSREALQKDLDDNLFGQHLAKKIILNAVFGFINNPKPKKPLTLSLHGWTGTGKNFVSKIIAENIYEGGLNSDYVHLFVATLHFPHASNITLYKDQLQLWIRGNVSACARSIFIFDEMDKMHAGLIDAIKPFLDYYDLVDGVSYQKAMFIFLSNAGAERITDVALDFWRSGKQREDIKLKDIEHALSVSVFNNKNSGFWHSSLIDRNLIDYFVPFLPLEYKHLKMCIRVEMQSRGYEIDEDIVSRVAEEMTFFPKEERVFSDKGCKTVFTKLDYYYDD

SMILES	composite z-score [1]	composite z-score [2]	composite z-score [3]	composite z-score [4]	composite z-score [5]	composite z-score [6]	z-score [7]	composite z-score [8]	composite z-score [9]	z-score [10]	composite z-score [11]	z-score [12]	z-score [13]	z-score [14]	z-score [15]	composite z-score [16]	composite z-score [17]	composite z-score [18]	composite z-score [19]	composite z-score [20]
CCCCC(CC)C(O)C1C=CC2C(=O)N(c3ccccc3)C(=O)C2N1Nc1ccc([N+](=O)[O-])cc1 (stereo not given)	1.48	1.23	0.623	1.04	1.21	0.456	-1.19	0.39	1.02	0.262 (inactive)	0.382	-0.728 (inactive)	0.00163 (inactive)	0.285 (inactive)	-0.0973 (inactive)	1.41	0.32	0.202	0.923	-0.277
COCCOC(=O)N1C(=O)[C@@]2(c3cc(C#CC4=CCCCC4)ccc31)[C@H](c1ccccc1OCCO)N1[C@H](c3ccccc3)[C@H](c3ccccc3)OC(=O)[C@H]1[C@@H]2C(=O)N1CCc2cc(OC)c(OC)cc2C1	0.891	1.2	0.204	0.764	1.28	0.917	-0.682	0.555	0.441	-1.97 (inactive)	0.316	-1.93 (inactive)	-0.455 (inactive)	1.03 (inactive)	0.904 (inactive)	-0.0953	-0.305	-0.148	0.536	1.79
[N-]=[N+]=Nc1ccccc1C[C@@]1(C(=O)O)N=C(c2ccc(OCCCO)cc2)O[C@@H]1c1ccccc1	1.22	0.749	0.769	0.997	0.247	-0.0664	0.528	-0.634	1.09	-0.972 (inactive)	0.104	-0.275 (inactive)	-0.078 (inactive)	-0.585 (inactive)	-0.218 (inactive)	1.48	0.0633	0.0324	0.779	-0.0424
CC(C)(C)OC(=O)CC[C@]1(C(=O)NCCN2CCOCC2)N=C(c2ccc(OCCCO)cc2)O[C@H]1c1ccccc1	2.21	0.358	0.75	0.955	-0.0269	-0.397	1.21	-0.964	0.391	-1.16 (inactive)	0.298	0.268 (inactive)	-0.375 (inactive)	-0.174 (inactive)	-0.266 (inactive)	0.541	0.165	-0.357	0.833	-1.23
COC(=O)[C@@]1(Cc2ccccc2)[C@H]2c3cc(C(=O)N4CCCC4)[nH]c3C[C@H]2CN1C(=O)c1ccccc1	0.886	-0.0205	1.24	0.664	-0.382	-0.757	0.709	-0.826	-0.129	1.18 (inactive)	-0.0884	-0.117 (inactive)	-0.39 (inactive)	0.779 (inactive)	0.283 (inactive)	0.255	0.192	0.223	0.246	-0.786
CC(C)C(O)C1C=CC2C(=O)N(C)C(=O)C2N1N(c1ccccc1)c1ccccc1 (stereo not given)	0.545	-0.735	0.523	0.597	-0.0394	-0.926	0.953	-0.852	0.357	0.734 (inactive)	-0.18	0.909 (inactive)	0.633 (inactive)	0.0535 (inactive)	-0.136 (inactive)	0.0226	-0.0332	-0.141	0.369	-1.28
C=C[C@@H](C)[C@H](OC(=O)Nc1ccc(SC)cc1)c1ccc(OCCO)cc1	-0.0489	-0.784	0.31	-1.64	0.229	-0.549	-0.497	0.0878	0.782	-4.77 (inactive)	-0.403	-0.957 (inactive)	-1.37 (inactive)	0.861 (inactive)	-0.97 (inactive)	-0.936	-0.259	-0.582	0.695	0.182
CC(C)C(=C=CC[C@H](O)c1ccc(OCCO)cc1)C[C@H](O)c1cc(Cl)cc(Cl)c1O	2.46	1.09	-0.0133	0.134	0.996	1.09	1.78	1.22	0.539	-1.78 (inactive)	0.0991	-3.24 (inactive)	0.0919 (inactive)	7.76 (inactive)	-0.457 (inactive)	0.122	0.153	0.895	0.656	1.71
CCOC(=O)C[C@H]1[C@H](OC(=O)c2ccccc2-c2ccccc2)[C@@H](NC(=O)CC(C)C)c2cc(OCCCO)ccc2N1C(=O)c1ccc2ccccc2n1	-0.123	0.304	0.162	0.335	0.323	0.318	0.488	0.76	0.152	0.365 (inactive)	0.0056	-0.431 (inactive)	1.51 (inactive)	8.37 (active)	0.724 (inactive)	0.543	-0.016	0.0167	0.0401	0.196
C=CCC(OC(C)=O)[C@@H]1[C@@H](N(Cc2ccc(-c3ccccc3)cc2)C(=O)c2cccc3ccccc23)c2cc(OCCCO)ccc2N1C(=O)Cc1ccc2ccccc2c1 (stereo not given in full)	0.23	-0.0083	-0.0525	-0.545	0.295	-0.327	0.31	0.191	0.605	-0.105 (inactive)	-0.195	-1.31 (inactive)	0.457 (inactive)	0.423 (inactive)	-0.481 (inactive)	-0.0695	-0.17	0.0517	0.12	0.39
